# Measured values: PubChem BioAssay (NCI)
# The panel holds about 83,000 compounds, 20% with a hit somewhere; the sample as a whole holds those more often.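 Compound tested at a single concentration for 48 hours in 96-well plates; a percent growth value below 10 was scored as active.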 Active and inactive are the calls of the source.
# Tested on: BT-549 breast
# Experiment: NCI-60 one-dose screen, 48 h (100 = growth as untreated, 0 = no growth, -100 = all killed)
# Details: 10 µM unless noted
row,Structure (SMILES),growth
1,O=S(=O)(NCCCNc1cc(-c2cn(-c3ccccc3)nc2-c2cccc(O)c2)ccn1)c1ccc(Cl)cc1,11.7% (inactive)
2,COc1ccc(-c2nc3sccn3c2-c2ccnc(NCCCNS(=O)(=O)c3ccc(C)cc3)n2)cc1,42.5% (inactive)
3,O=C1c2ccccc2C(=O)c2c1oc1oc3c(c(=O)c21)c(=O)n(-c1ccccc1)c1ccccc31,12.3% (inactive)
4,C#CCC1(c2ccc(F)c(F)c2)NS(=O)(=O)c2ccccc21 (centres undefined),110% (inactive)
5,Cc1nc(Nc2cccnc2)sc1C(=O)/C=C/c1ccc(F)cc1,1.57% (active)
6,CCC#CC[C@H]1C/C=C2/C(=O)C=C[C@@H]2C/C=C\CCCC(=O)O1,0.46% (active)
7,CNC(=O)Cc1nc(-c2cccc(NS(=O)(=O)c3c(F)cccc3F)c2F)c(-c2ccnc(Nc3ccccc3)n2)s1,103% (inactive)
8,CC(=O)Nc1ccc2c(c1)/C(=C\C=C/c1ccc([N+](C)(C)C)cc1)c1ccccc1-2,94.6% (inactive)
9,COc1cc(OC)cc(-c2n[nH]nc2-c2ccc3c(c2)OCO3)c1,51.2% (inactive)
10,O=C1CCC/C=C\C[C@H]2C=CC(=O)/C2=C/C[C@H](C/C=C\CC(F)(F)F)O1,-18% (active)
11,O=C(Nc1cccc(Cl)c1)c1cc([N+](=O)[O-])ccc1O,66.5% (inactive)
12,O=C1N=C(c2c(-c3[nH]c(=O)c4ccc(Br)cc4c3O)c(O)c3ccccc3c2O)C(=O)c2cc(Br)ccc21,-25.4% (active)
13,COc1cc(-n2nc(C(=O)Nc3ccc(C(=O)O)cc3)nc2-c2ccccc2)cc(OC)c1OC,105% (inactive)
14,COc1ccc(OC)c(-c2ccc(-c3ccccc3N)c3[nH]c4ccccc4c23)c1,72.5% (inactive)
15,COc1ccc(S(=O)(=O)Nc2cc(/C=C\c3cc(OC)c(OC)c(OC)c3)cc(OC)c2OC)cc1OC,47% (inactive)
16,Cc1cc(NC(=O)COC(=O)c2sc3cc(F)ccc3c2Cl)no1,117% (inactive)
17,Nc1c(C(=O)Nc2cccc(C(F)(F)F)c2)sc2nc3c(cc12)C(O)CCC3 (centres undefined),52.9% (inactive)
18,CC(=O)C1CCC(C)=CC1=O (centres undefined),93.3% (inactive)
19,COc1ccc(-c2nc3sccn3c2-c2ccnc(NCCCNS(=O)(=O)c3ccc(F)cc3)n2)cc1,10% (inactive)
20,COc1cc(-c2csc(NC(=O)Nc3ccc(Cl)cc3Cl)n2)cc(OC)c1OC,38.3% (inactive)

row,Structure (SMILES),growth
1,CCSc1nnc(Nc2ccc(C(C)C)cc2)s1,103% (inactive)
2,CCOC(=O)CC/C(C)=N\Nc1ccc([N+](=O)[O-])cc1,82.4% (inactive)
3,Cc1ccc2c(c1)C(=O)C(c1c(-c3[nH]c(=O)c4ccc(C)cc4c3O)c(O)c3ccccc3c1O)=NC2=O,32.7% (inactive)
4,CN(C)CCCNC(=O)C(c1ccccc1)c1ccccc1,106% (inactive)
5,COc1ccc(-c2nnc(COc3ccc(NC(=O)Nc4ccc(Cl)c(C(F)(F)F)c4)cc3F)o2)cc1,-2.18% (active)
6,O=c1oc2cc(OS(=O)(=O)c3ccc(F)cc3)ccc2c2c1CCCCC2,73.6% (inactive)
7,Nc1nc(-c2ccccc2)cs1,116% (inactive)
8,COc1ccc(C(=O)/C=C/c2cccc([N+](=O)[O-])c2)c(OC)c1,4.85% (active)
9,C=CCOc1cccc(/C=C/C(=O)c2sc(Nc3cccnc3)nc2C)c1,44% (inactive)
10,Cc1cc(Nc2nc(C(=O)Nc3ccccc3)nc3ccccc23)n[nH]1,50.6% (inactive)
11,CC1CCN(C(=O)CSc2nc3sc4c(c3c(=O)[nH]2)CCCC4)CC1,95.2% (inactive)
12,COc1ccc(-c2nc(-c3nc4ccc(F)cc4[nH]3)cc3c2[nH]c2ccccc23)cc1,41.8% (inactive)
13,CC/C=C\C[C@H](O)C/C=C1/C(=O)C(Cl)=C[C@@H]1C/C=C\CCCC(=O)O,58.5% (inactive)
14,O=c1[nH]c2ccccc2cc1-c1nnc(Cc2ccccc2)o1,48.9% (inactive)
15,COc1ccc(C2CC(c3cccs3)=NN2c2ccc(S(=O)(=O)NC(=O)Nc3ccc(C)cc3)cc2)cc1 (centres undefined),74.2% (inactive)
16,CCSc1nnc(NC(=O)COc2ccc(Cl)cc2C)s1,110% (inactive)
17,COc1ccc(Cn2c(SC)nc(=O)n(Cc3ccc(Cl)cc3)c2=O)cc1,97% (inactive)
18,O=C(Nc1ccc(Br)c(Cl)c1)c1cc(F)ccc1O,-39% (active)
19,O=C(CCl)NCCNc1nccc(Nc2ccc(S(=O)(=O)Nc3ccccn3)cc2)n1,-5.35% (active)
